# HEK293 tox = Cytotoxic Profiling in HEK 293 Cell Line of Diverse Libraries Using Quantitative High-Throughput Screening | 94,000 compounds, 6.6% hits | HEK 293 viability, ATP luminescence (CellTiter-Glo), 48-72 h | Potency, µM (top dose mostly 115 µM), for the others: at the highest dose activity change, negative = cytotoxicity, usual class: inhibitors; further: nearly all actives have a fitted effect of over 60% in size
#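 Pintool-delivered compounds were incubated with HEK 293 cells (250 cells/well) at 37 degree Celsius for 48 or 72 hr. ATP-dependent luminescence (CellTiter-Glo) then reported remaining viable cells.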
# NIH3T3 tox = Cytotoxic Profiling in NIH 3T3 Cell Line of Diverse Libraries Using Quantitative High-Throughput Screening | NIH 3T3 viability, CellTiter-Glo ATP luminescence, 48-72 h | Potency, µM (top dose mostly 96.7 µM), without a hit: top-dose activity change, negative = cytotoxicity, most hits filed as inhibitors | 94,000 compounds, 4.3% hits | AID 1345082, 2018; further: nearly all actives have a fitted effect of over 55% in size
#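 Cytotoxicity is measured as loss of cellular ATP: NIH 3T3 cells (400/well) are exposed to compound for 48 or 72 hr at 37 °C, then CellTiter-Glo luminescence is imaged after 10 min at room temperature.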
# hNpr1 antagonist = Natriuretic polypeptide receptor (hNpr1) antagonism - Primary qHTS; HEK293 hNpr1 GloSensor cGMP, ANP-stimulated luminescence; Potency, µM (doses to about 46.3 µM), inactives show top-dose activity change, negative = inhibition, actives largely listed as inhibitors; AID 1347048, 2019; 76,000 compounds, 1.6% hits; calls by dose curve; further: nearly all actives have a fitted effect of over 60% in size
# Target sequence (P16066 whole entry, looked up): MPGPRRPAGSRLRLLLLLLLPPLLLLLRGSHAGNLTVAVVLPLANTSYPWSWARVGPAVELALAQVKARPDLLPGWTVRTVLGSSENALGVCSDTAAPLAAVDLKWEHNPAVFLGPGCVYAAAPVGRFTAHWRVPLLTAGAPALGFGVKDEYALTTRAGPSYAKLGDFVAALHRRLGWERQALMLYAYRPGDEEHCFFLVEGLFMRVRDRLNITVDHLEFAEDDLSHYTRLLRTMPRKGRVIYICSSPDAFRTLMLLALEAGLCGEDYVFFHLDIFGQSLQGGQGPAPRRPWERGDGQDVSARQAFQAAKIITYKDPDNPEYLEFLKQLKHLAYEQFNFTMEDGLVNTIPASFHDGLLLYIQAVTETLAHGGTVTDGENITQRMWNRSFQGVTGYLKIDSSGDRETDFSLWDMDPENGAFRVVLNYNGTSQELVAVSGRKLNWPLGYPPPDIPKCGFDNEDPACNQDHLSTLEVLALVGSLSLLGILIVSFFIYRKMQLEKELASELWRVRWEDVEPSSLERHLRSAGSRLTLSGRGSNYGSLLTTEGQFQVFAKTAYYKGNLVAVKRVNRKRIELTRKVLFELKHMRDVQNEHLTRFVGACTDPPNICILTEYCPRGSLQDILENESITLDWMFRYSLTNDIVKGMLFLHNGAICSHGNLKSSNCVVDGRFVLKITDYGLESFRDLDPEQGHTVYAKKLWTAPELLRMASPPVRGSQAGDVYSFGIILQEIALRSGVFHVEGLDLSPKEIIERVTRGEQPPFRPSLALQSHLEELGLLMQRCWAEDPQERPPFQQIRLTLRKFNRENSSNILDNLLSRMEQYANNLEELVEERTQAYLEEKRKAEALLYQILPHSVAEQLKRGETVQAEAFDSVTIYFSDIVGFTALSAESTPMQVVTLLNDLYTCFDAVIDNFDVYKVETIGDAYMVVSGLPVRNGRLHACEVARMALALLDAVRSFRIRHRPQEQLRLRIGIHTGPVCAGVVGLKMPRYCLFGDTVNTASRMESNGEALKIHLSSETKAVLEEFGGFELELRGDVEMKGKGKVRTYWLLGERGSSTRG
#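 HEK293 cells stably expressing human Npr1 and cGMP GloSensor pGS-40F, loaded 2 h with 2% GloSensor reagent, given compound 30 min at room temperature. Luminescence read before and 20 min after 0.1 nM hNppA.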
# FLuc inh = Firefly luciferase inhibition profiling of diverse chemical library using quantitative high-throughput screening; Luciferin 4-monooxygenase (Photinus pyralis), P08659; purified P. pyralis luciferase, luminescence, biochemical; Potency, µM (titrated, usually from 115 µM), usual class: inhibitors; 76,000 compounds, 2.5% hits; AID 1347043, 2019; further: nearly all actives have a fitted effect of over 65% in size
#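 FLuc 10nM, D-luciferin 10uM, ATP 10uM, Mg acetate 10mM, Tris acetate pH 7.5, Tween/BSA; cpd qHTS; enzyme added last; CCD luminescence.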
# Starred values were filed as active, the others as inactive; i = inactive; ? = inconclusive; . = not tested or not shown; ! = not confirmed by another sample; [ ] = remark or other dose. Shown are actives, neighbours in structure and some others; about 11% of the full set was active somewhere. Unless noted, the call rests on the fitted dose curve; in most records, active means well fitted curve in the direction sought with a large enough effect; inconclusive means small, poorly fitted or top-dose-only effect, or another doubt; inactive means no such curve, though single readings can be large; an effect the other way counts as inactive or inconclusive. On the % scale 0 is the no-effect control and ±100 the full control effect; potency means the concentration at half of the fitted maximal effect.
SMILES,HEK293 tox,NIH3T3 tox,hNpr1 antagonist,FLuc inh
O=C(Nc1cccc(C(F)(F)F)c1)c1nc2c(o1)CCN(Cc1ccc(F)cc1)CC2,28µM*,28µM*,-30%[70.6 µM],i
COc1ncccc1-c1cnc2[nH]cc(CC(N)=O)c2c1,-10%[230 µM],?,-4%[70.6 µM],i
CC(C)N1CC[C@H](c2nnc(-c3ccccc3F)o2)C1,i,i,3%[70.6 µM],40µM*
OCC1(Cc2ccc(F)cc2)CCCN(c2nc3ccccc3s2)C1 (centres undefined),40µM*,?,?,i
Cc1ccccc1-c1cc(O)c2c(c1)CN(Cc1nccn1C)CCO2,?,-29%,-8%,i
Cc1ccc(-c2cc(-c3cccnc3)nc3c(C)noc23)c(C)c1,79µM*,?,0%[70.6 µM],?
COCCn1c(=O)c(C(=O)NC2CCCC2)nc2cccnc21,i,-15%[138 µM],.,.
COCCCNC(=O)C1CCCN1Cc1ccc(-c2cncnc2)cc1 (centres undefined),-1%,-22%,.,.
Cc1ccc(C(=O)N2CCC23Cc2ccccc2NC3=O)cc1 (centres undefined),100µM*,-18%[138 µM],0%[70.6 µM],i
Cn1cnc2ccc(-c3ccncc3)nc2c1=O,?,79µM*,3%[70.6 µM],i
COc1ccc(OCC(O)CN2CCC(=O)N(Cc3ccccc3)Cc3cc4c(cc32)OCO4)cc1 (centres undefined),45µM*,?,.,.
Cc1cc(C)cc(-c2ccc(CN3CCCC(NC(=O)c4ccc(C(F)(F)F)cc4)C3)cc2)c1 (centres undefined),-5%,-8%,.,.
CN(C)C(=O)c1ccc(OC2CCN(C(=O)c3ccc(Cl)cc3)CC2)nc1,?,40µM*,-17%,i
CCOc1ccc(C(=O)NC2CCN(c3cc(-c4ccc(F)cc4)[nH]n3)CC2)cc1OCC,40µM*,?,3%,i
COc1ccc(CN2CC(C)(NC(C)=O)C2)c2ccccc12,?,-17%[138 µM],-7%[70.6 µM],i
COc1ccccc1CC(=O)N1CCCc2ncc(C(=O)NCCOc3ccccc3)cc21,?,-23%,-8%,i
COc1ccccc1C(=O)N1CCC2(CC1)C(=NC1CCCCC1)NC(=O)N2c1cc(F)cc(F)c1,i,i,.,.
Cc1ccc(NC(=O)CN2C(=O)NC(c3ccc(Cl)cc3)C3=C2COC3=O)c(C)c1 (centres undefined),?,?,-20%,i
CN(C)CCCC(=O)N1Cc2ccccc2CC2(CCCCN2Cc2ccccc2)C1 (centres undefined),79µM*,?,.,.
Cc1noc(C)c1-c1cnc2[nH]cc(CC(N)=O)c2c1,?,10µM*,-4%[70.6 µM],i
Cc1ccc(NC(=O)N2CCCC(Cn3c(C4CC4)nc4cccnc43)C2)cc1C (centres undefined),?,?,8%,i
CCOC(=O)C1=C(C)N=C2SC=C(CC(=O)Nc3cccc(OC)c3)N2C1c1cccc(OC)c1 (centres undefined),?,?,-24%,i
CC(=O)Nc1ccc(CC(=O)N2CCC(C)(c3noc(-c4cccnc4)n3)CC2)cc1,?,-8%,.,.
COc1ccc(Nc2ccnc(N3CCN(C(=O)c4ccc(OC)cc4)CC3)n2)cc1,25µM*,25µM*,.,.
CCOc1ccccc1C(=O)NC1CCN(c2cc(-c3ccc(OC)cc3)[nH]n2)CC1,?,35µM*,-19%,i
SMILES,HEK293 tox,NIH3T3 tox,hNpr1 antagonist,FLuc inh
COc1cccc(S(=O)(=O)N2CCC(n3cnnc3-c3ccccc3)CC2)c1,?,?,-26%,i
c1ccc(-c2cn3c(n2)CO[C@@H](CNC2CCOCC2)C3)cc1,-6%[172 µM],-2%[138 µM],1%[70.6 µM],i
O=c1[nH]c(C2CCCN(Cc3cccc(-c4ccsc4)c3)C2)nc2ccc(F)cc12 (centres undefined),22µM*,28µM*!,-21%,i
Cn1ncc2c(C(=O)NCCc3ccc(Cl)cc3)cc(-c3ccccc3C(F)(F)F)nc21,40µM*,32µM*,.,.
Cc1ccc(-c2nc(C)c(C(=O)Nc3ccc4c(c3)C(=O)N3CCC[C@H]3C(=O)N4)s2)cc1,?,-11%,-7%,28µM*
O=C1CCN(S(=O)(=O)c2ccccc2)CCCN(C(=O)c2ccc3ccccc3n2)CCN1,i,-10%,3%,i
CCOC(=O)c1ccc(NC(=O)N2Cc3[nH]cnc3C[C@H]2c2nc(-c3ccc(OC(F)(F)F)cc3)no2)cc1,?,25µM*,-16%,?
O=C1CN(S(=O)(=O)Cc2ccccc2)CC2(CCCCC2)N1CC1CC1,?,-28%,.,.
COCCNC(=O)[C@@H]1Cc2cn(Cc3ccccn3)c3cccc(c23)[C@H](CC(C)C)N1,28µM*,?,0%[70.6 µM],i
CCc1nc2c(c(-c3ccc(O)cc3)n1)CN(Cc1cccc3ccccc13)CC2,89µM*,?,-21%,i
O=C(NCCN1CCOCC1)c1ccc(-c2ccc(N3CCSCC3)nc2)cc1,?,-7%,-14%,?
CNC(=O)c1cccc(-c2cnc3[nH]cc(CC(=O)NCc4cccs4)c3c2)c1,?,89µM*,-14%[70.6 µM],i
COCCN1CCC(C(=O)Nc2ccc(Oc3ccccc3F)cc2)CC1,50µM*,?,-3%,i
CC(NC(=O)CCc1conc1-c1ccccc1)c1ccc(F)cc1 (centres undefined),?,-3%,-4%,18µM*
CCCNC(=O)[C@@H]1Cc2c[nH]c3cccc(c23)[C@H](CC(C)C)N1,50µM*,?,-2%[70.6 µM],i
Cc1noc(-c2cccc(OC3CN(C(=O)Nc4ccccc4)C3)c2)n1,?,?,-15%,i
Cc1nn2c(c1-c1cccnc1N1CCOCC1)N(Cc1ccccc1)CCC2,63µM*,?,-27%[70.6 µM],i
COc1ccccc1CNC[C@H]1Cn2c(-c3cccc(Cl)c3)cnc2CO1,79µM*,?,0%[70.6 µM],i
COc1cccc(C(=O)NC2CCCN(Cc3cccc(-c4ccc(C)c(Cl)c4)c3)C2)c1 (centres undefined),-32%,-27%,.,.
COCCN1C(=O)[C@@H]2C[C@@H](CN2Cc2ccc(Cl)cc2)Oc2ccccc21,?,?,-13%[70.6 µM],i
COc1ccc2cc1Nc1ccc(cc1)C[C@H](NCc1cccc(O)c1)C(=O)N(C)[C@@H](C(=O)Nc1ccccc1)C2,?,?,-30%,i
COc1ccc(-c2cn3cc(C(=O)NCCc4ccccc4)nc3s2)cc1,-11%,0%,.,.

# Source: PubChem (National Center for Advancing Translational Sciences (NCATS))
